# Test results: PubChem BioAssay (NCI)
# Compounds without any hit were thinned out: in the full panel of roughly 83,000, 20% have a hit.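 How to read the values: 0–100, growth inhibition (40 = 60% inhibited); 0, no net growth; -100 to 0, cell death (-40 = 40% of starting cells died; -100 = all dead).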 Values without a mark were called inactive. Calls of active or inactive are those of the source.
# System: SK-MEL-5 melanoma
# Experiment: NCI-60 one-dose screen, 48 h (100 = growth as untreated, 0 = no growth, -100 = all killed)
# Details: 10 µM unless noted
# Description: Growth inhibition of the SK-MEL-5 human tumor cell line is measured as a screen for anti-cancer activity. Cells are grown in 96 well plates and exposed to the test compound for 48 hours. Compounds are tested at a single concentration, which is 10^-5 M for most compounds. The reported endpoint is percent growth (GI% or GIPRCNT), where numbers from 0 - 100% represent growth inhibition, and numbers from -100% - 0 represent cell death. For example, a value of 40 represents 60% growth inhibition. A value of 0 means no net growth occurred over the course of the experiment. A value of -40 indicates 40% of cells at the beginning of the experiment died by the end of the experiment. A value of -100 means all cells are dead at the end of the experiment.
# NCI-60 Human Tumor Cell Lines Screen was performed using the standard one-dose NCI protocol, which is described in more detail at https://dtp.cancer.gov/discovery_development/nci-60/default.htm.
# Compounds with GIPRCNT values below 10 were considered active. Activity score was based on GIPRCNT using the following formula: […]
# Score is 0 for GIPRCNT values of 100 or above, 50 for GIPRCNT values of 0, and 100 for GIPRCNT values of -100.
row,Structure (SMILES),growth
1,C[C@]12C[C@H](O)[C@H]3[C@@H](CCC4=CC(=O)CC[C@@]43C)[C@@H]1CC[C@@H]2C(=O)CO,91%
2,COC(=O)CCC1=C(C)/C(=C/c2[nH]c(-c3ccc[nH]3)cc2OC)N=C1C,-92% (active)
3,COc1ccc(/C=C(\C#N)c2ccccc2)cc1,81%
4,O=C(/C=C/c1cc2ccccc2[nH]c1=O)c1ccc(O)cc1,96.1%
5,Cc1cc2c(C#N)n3c(c2cc1C)C(=O)C(c1ccccc1)Oc1ccccc1-3 (stereo not given),22.7%
6,Cc1c(NCc2nnc3n(Cc4ccccc4)c(=O)c4c5c(sc4n23)CCCC5)c(=O)n(-c2ccccc2)n1C,81%
7,CCCC[N+](CCCC)=c1ccc2nc3c(C)cc(N(CC)CC)cc3sc-2c1,-96.9% (active)
8,CCCCn1c(Cc2ccc(Cl)cc2)nc2cc(OC)c(OC)cc2c1=O,41%
9,COc1cc(/C=C2\CCC/C(=C\c3ccc(OCC4CO4)c(OC)c3)C2=O)ccc1OCC1CO1 (stereo not given),18.4%
10,CCCCC(C#N)C(N)=O (stereo not given),107%
11,O=C(C(=O)N1CCCCC1)c1ccc(OC2OC(CO)C(O)C(O)C2O)cc1 (stereo not given),105%
12,C[n+]1ccc(C#N)c2ccccc21,99.1%
13,Cc1ccc(NC(=O)COC(=O)c2ccc(S(=O)(=O)N3CCCCCC3)cc2)cc1,104%
14,CCC(O)C(C)(C)C (stereo not given),113%
15,COc1ccccc1[C@H]1c2[nH]c3ccccc3c2C[C@H]2C(=O)N(CCCCCCC(=O)NO)CC(=O)N12,26.6%
16,C[C@]12CC[C@@H]3c4ccc(O)c([N+](=O)[O-])c4CC[C@H]3[C@@H]1CC[C@@H]2NS(=O)(=O)c1ccc(C(F)(F)F)cc1,20.4%
17,CN1COc2ccc3ccccc3c2C1,105%
18,COc1ccc(-c2oc3cc(O)c(OC)c(O)c3c(=O)c2OC)cc1O,8.22% (active)
19,COc1ccc2c(c1)C(=O)c1c-2c(=O)n(CCCCCCC(=O)NO)c2ccccc12,-85.7% (active)
20,Cc1ccc2c(c1)C(=O)/C(=C/c1ncc([N+](=O)[O-])n1C)O2,-38.5% (active)

row,Structure (SMILES),growth
1,O=C1/C(=N/O)CCc2ccccc21,102%
2,Cc1[nH]n(C(N)=S)c(=O)c1N=Nc1ccc(F)c(Cl)c1,95%
3,COc1ccc2nc(-c3ccc(-n4cncc4-c4ccc(OC)c(N)c4)cc3)sc2c1,105%
4,COc1cc(/C=C/C(=O)c2ccc(F)cc2)ccc1OCCCCCOc1cc2c(cc1OC)C(=O)N1CCCC1C=N2 (stereo not given),-78.1% (active)
5,Fc1ccc(-c2nnc(/C=C/c3cn(-c4ccccc4)nc3-c3ccccc3)o2)cc1,105%
6,ClC1C2CC(c3ccccc32)C1Cl (stereo not given),113%
7,Oc1[nH]c2ccccc2c1/C=c1/ccc2c(c1)N=C(c1cc(F)cc(F)c1)N=2,69.5%
8,O=C(/C=C/c1cccnc1)/C=C/c1cccnc1,21%
9,C=C(C)[C@@H]1C[C@H](O)Cc2cc(Cl)cc(Cl)c2N1,102%
10,O=C(CN1CCCCC1)Sc1nnc2sc3ccccc3n12,99.2%
11,Cc1c(C(N)=O)sc2c1C(=O)N(Cc1ccccc1)C1=NN=C(c3ccc(Cl)cc3)CN12,57%
12,CCCCCCCCCCCCCCCCN=C(CC(=O)O)C(=O)O,113%
13,COc1cc(/C=C/C(=O)Nc2ccc3c(c2)/C(=C\c2cccn2C)C(=O)N3)cc(OC)c1OC,18.2%
14,CCOC(=O)c1c(NC(=O)C2CCCCC2C(=O)O)sc2c1CCCC2 (stereo not given),95.1%
15,C[C@]12CC[C@@H]3c4ccc(O)cc4CC[C@H]3[C@@H]1CC[C@@H]2NS(=O)(=O)c1cccc(Br)c1,61.3%
16,O=C(/C=C/c1ccccc1Cl)c1ccc(O)cc1,58.1%
17,O=C(Nc1cccc(C(F)(F)F)c1)Nc1ccc(OCc2nnc(-c3ccc(Cl)cc3)o2)c(F)c1,77.5%
18,CC(=O)Oc1ccc(C23c4ccccc4C2(OC(C)=O)c2cc(OC(C)=O)ccc23)cc1 (stereo not given),88.8%
19,CCOC(=O)C1=NN(c2ccc(Cl)cc2)C2C3N(c4ccc(Cl)cc4)N=C(C(=O)OCC)N3c3ccccc3N12 (stereo not given),92.7%
20,Cn1cc(-c2csc(-c3cn(C)c4ncccc34)n2)c2cc(Br)cnc21,79.3%
